Compounds with a hit are over-represented: about 1.9% of the library has one in this group of screens.
MsrA inh – inhibits bovine methionine sulfoxide reductase A. AID 651718. hit rate 0.75% among 360,000. inhibition, % at 15.5 µM. purified bovine MsrA, absorbance read-out;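 further: 0% = vehicle wells with enzyme and 100% = reference inhibitor wells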
HTR5A ag ctr – activates human HTR5A in OPRM1-OPRD1 agonist counter-screen. P47898. HTR5A agonist assay, luminescence, cell-based. activation, % at 9.3 µM. hit rate 0.61% among 340,000. AID 504692; in the data active means activation mostly above about 9.5%, no sharp cut-off; inactive means mostly below about 7.6%;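 further: 0% = cells with vehicle only and 100% = reference agonist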
Target sequence (P47898 whole entry, looked up): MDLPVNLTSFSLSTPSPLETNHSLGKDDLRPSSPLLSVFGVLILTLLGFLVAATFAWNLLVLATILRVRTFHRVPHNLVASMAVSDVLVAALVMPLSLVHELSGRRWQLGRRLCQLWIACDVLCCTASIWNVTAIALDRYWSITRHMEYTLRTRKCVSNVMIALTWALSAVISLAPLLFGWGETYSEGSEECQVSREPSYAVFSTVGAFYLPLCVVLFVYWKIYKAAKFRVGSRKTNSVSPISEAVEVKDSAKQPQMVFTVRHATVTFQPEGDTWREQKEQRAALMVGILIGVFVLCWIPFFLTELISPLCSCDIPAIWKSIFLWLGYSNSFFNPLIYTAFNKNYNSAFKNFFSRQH
MOR-DOR inv ag – mu-delta opioid heterodimer inverse agonism; cell-based MOR-DOR heterodimer luminescence; hit rate 0.21% among 340,000; P35372+P41143; inhibition, % at 9.3 µM; in the data active means inhibition above about 22%, passing the limit was not always enough;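 further: 0% = cells with DMSO and 100% = wells without cells with DMSO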
MsrA act – activators of bovine methionine sulfoxide reductase A. purified bovine MsrA, absorbance read-out. activation, % at 10.6 µM. hit rate 0.3% among 360,000. AID 602163; in the data active means activation above about 7.5%;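 further: 0% = vehicle and 100% = reference activator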
OPRM1-OPRD1 ag – agonists of human mu-delta opioid receptor heterodimerization; P35372+P41143; cells, OPRM1-OPRD1 heterodimerization, luminescence; activation, % at 9.3 µM; hit rate 0.3% among 340,000; in the data active means activation above about 18%;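 further: 0% = vehicle-treated cells and 100% = reference agonist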
HTR5A inv ag – inverse agonist of human HTR5A in OPRM1-OPRD1 counter-screen. AID 504634. inhibition, % at 9.3 µM. hit rate 0.083% among 340,000. HTR5A cell line, luminescence, inverse agonism. P47898; in the data active means inhibition mostly above about 23%, no sharp cut-off; inactive means mostly below about 18%;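 further: 0% = cells with DMSO and 100% = no-cell wells with DMSO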
MsrA conf – confirmation of bovine MsrA inhibitors; shares compounds with MsrA inh; purified bovine MsrA, absorbance read-out; inhibition, % at 15.5 µM; hit rate 41% among 2,300; AID 651822;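 further: coupled to thioredoxin reductase with NADPH and selenocystamine and DMSO as substrate; 0% = vehicle only and 100% = full effect of reference inhibitor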
Active calls of the source: *; ! = a repeat was not active. Unless noted, no stated cut-off is given here; in the data, active means inhibition above about 4.5%; inactive means the rest.

Results for COc1cc(C(=O)NN=C2c3ccccc3-c3ccccc32)cc(OC)c1OC ?
MsrA inh: 0.7

Results for Cc1ccc(S(=O)(=O)N(C)C)cc1NC(=S)NC1CCCC(C)C1C (stereo not given) ?
MsrA inh: -0.8; HTR5A ag ctr: 2.2; MOR-DOR inv ag: -10.3; MsrA act: -0.2; OPRM1-OPRD1 ag: 1.9; HTR5A inv ag: 17.4

How did CCNC(=O)N(C)[C@H]1C[C@H]2c3[nH]c4c(-c5ccccc5)cccc4c3CCN2C(=O)[C@H]1[C@H](C)O do in these assays?
MsrA inh: 0.4

Results for O=C(CN1C(=O)S/C(=C\C=C\c2ccccc2)C1=O)Nc1ccc(C(=O)O)cc1 ?
MsrA inh: 6.6*; HTR5A ag ctr: 2.5; MOR-DOR inv ag: 15.0; MsrA act: -10.9; OPRM1-OPRD1 ag: -2.9; HTR5A inv ag: 2.3; MsrA conf: 4.5

Results for COC(=O)C1=C(C)N(C)C(=NCc2ccccc2C(F)(F)F)NC1c1cccc(F)c1 (stereo not given) ?
MsrA inh: -0.1

Results for Nc1ccc(C(=O)N/N=C2\CCCc3c2[nH]c2ccccc32)cc1 ?
MsrA inh: 5.3*; HTR5A ag ctr: 0.5; MOR-DOR inv ag: 9.3; MsrA act: -5.8; OPRM1-OPRD1 ag: -1.7; HTR5A inv ag: 4.2; MsrA conf: 7.1*

Results for O=C1N/C(=C\c2ccc(O)cc2)C(O)=C1C=NCc1ccccc1 ?
MsrA inh: 4.9*; HTR5A ag ctr: -7.3; MOR-DOR inv ag: -13.6; MsrA act: -4.5; OPRM1-OPRD1 ag: 2.4; HTR5A inv ag: 24.8; MsrA conf: 3.9

What do the screens show for `Oc1[nH]c2ccccc2c1C=NCC1CCCO1` (stereo not given)?
MsrA inh: 6.0*; HTR5A ag ctr: -0.5; MOR-DOR inv ag: 12.0; MsrA act: -8.4; OPRM1-OPRD1 ag: -2.2; HTR5A inv ag: 1.2; MsrA conf: 3.1

What do the screens show for `COC(=O)[C@]12C[C@H](CC(=O)NCC3CCCCC3)C(=O)N(Cc3ccc4c(c3)OCO4)C1=C[C@H](COCc1ccccc1)O[C@@H]2C`?
MsrA inh: 0.2

How did CSc1c(N(C)C)c(=O)c1=S do in these assays?
MsrA inh: 5.2*; MsrA conf: 3.9

What do the screens show for `COc1cc(C)ccc1S(=O)(=O)NC(=O)Cn1nnc(COc2ccc3c(c2)CCCC3)c1C`?
MsrA inh: -1.1; MsrA act: 2.6

Results for O=C(N[C@H](C(=O)N1CCC[C@H]1C(=O)NCCc1ccccc1Cl)c1ccccc1)c1ccc(Cl)c(Cl)c1 ?
MsrA inh: -0.9

Results for Cc1ccc(/C=N\Nc2nc3ccc(Cl)cc3[nH]2)o1 ?
MsrA inh: 4.7*; HTR5A ag ctr: 3.3; MOR-DOR inv ag: -6.5; MsrA act: -0.1; OPRM1-OPRD1 ag: 1.2; HTR5A inv ag: -2.8; MsrA conf: 4.2

What do the screens show for `COc1ccc(/C=N/Nc2nc(C)nc(N)n2)cc1`?
MsrA inh: 4.7*; HTR5A ag ctr: -4.6; MOR-DOR inv ag: 4.9; MsrA act: -4.2; OPRM1-OPRD1 ag: -1.0; HTR5A inv ag: 17.2; MsrA conf: 3.3

What do the screens show for `COCCNC(=O)c1cc2cc3ccc(OC)cc3nc2o1`?
MsrA inh: 4.8*; HTR5A ag ctr: -1.0; MOR-DOR inv ag: -2.4; MsrA act: -5.3; OPRM1-OPRD1 ag: 0.4; HTR5A inv ag: 3.9; MsrA conf: 3.7

How did BrC(/C=C\c1ccccc1)=N/Nc1nc(N2CCOCC2)nc(N2CCOCC2)n1 do in these assays?
MsrA inh: 6.7*; HTR5A ag ctr: -2.4; MOR-DOR inv ag: 19.5; MsrA act: -10.3; OPRM1-OPRD1 ag: -4.2; HTR5A inv ag: -11.8; MsrA conf: 4.6*

What do the screens show for `C[C@@H]1OC(C2CCCCC2)N(C)[C@H]2C[C@H]3c4[nH]c5cccc(-c6ccccc6)c5c4CCN3C(=O)[C@@H]12` (stereo not given in full)?
MsrA inh: 0.6

How did OC(c1ccccc1)(c1nc(-c2cccc3cccnc23)cs1)C(F)(F)F (stereo not given) do in these assays?
MsrA inh: -0.3; MsrA act: -3.9

What do the screens show for `CN(C)c1ccc(-c2nc3ccccc3c(=O)[nH]2)cc1`?
MsrA inh: 6.0*; HTR5A ag ctr: 4.8; MOR-DOR inv ag: 8.7; MsrA act: -13.6; OPRM1-OPRD1 ag: -1.7; HTR5A inv ag: -9.8; MsrA conf: 4.1

Results for COC(=O)CSc1nn(-c2ccc(F)cc2)c(=S)s1 ?
MsrA inh: 5.2*; HTR5A ag ctr: -6.7; MOR-DOR inv ag: 6.9; MsrA act: -2.2; OPRM1-OPRD1 ag: -1.5; HTR5A inv ag: 17.0; MsrA conf: 2.3

What do the screens show for `CC(=O)NN1C(=O)c2ccc3c4c(ccc(c24)C1=O)C(=O)N(NC(C)=O)C3=O`?
MsrA inh: 29.0*; HTR5A ag ctr: 1.1; MOR-DOR inv ag: -56.9; MsrA act: -4.0; OPRM1-OPRD1 ag: 12.2; HTR5A inv ag: -4.2; MsrA conf: 22.4*

How did COc1ccc(/C=N/Nc2nonc2N)cc1OC do in these assays?
MsrA inh: 3.9; HTR5A ag ctr: -4.5; MOR-DOR inv ag: 1.6; MsrA act: -1.5; OPRM1-OPRD1 ag: -0.3; HTR5A inv ag: 13.2

What do the screens show for `CCCCc1c(-c2ccccc2OC)ncn1Cc1ccc(OC)c(Cl)c1`?
MsrA inh: 0.2

What do the screens show for `NC(=O)c1ccc2nc(NC(=O)c3ccc(N)cc3)sc2c1`?
MsrA inh: 6.3*; MsrA act: -4.5; MsrA conf: 4.3

Results for Cc1ccc(S(=O)(=O)Nc2nc(C)c(C(=O)Nc3ccccc3)s2)cc1 ?
MsrA inh: 0.7; HTR5A ag ctr: 0.9; MOR-DOR inv ag: 5.7; MsrA act: -2.6; OPRM1-OPRD1 ag: -1.2; HTR5A inv ag: -2.2

Results for CSc1ccc(/C=N/NC(=O)c2ccc3nc[nH]c3c2)cc1 ?
MsrA inh: 5.1*; MsrA act: -5.3; MsrA conf: 6.1*

Results for N#C/C(=C(/O)c1ccco1)c1nc2ccccc2s1 ?
MsrA inh: 4.8*!; HTR5A ag ctr: 3.5; MOR-DOR inv ag: -8.5; MsrA act: -14.0; OPRM1-OPRD1 ag: 1.7; HTR5A inv ag: -9.0; MsrA conf: 4.6*

What do the screens show for `NS(=O)(=O)c1ccc2nc(NC(=O)c3ccc(Br)o3)sc2c1`?
MsrA inh: 4.8*; HTR5A ag ctr: 4.5; MOR-DOR inv ag: -7.2; MsrA act: -3.0; OPRM1-OPRD1 ag: 1.3; HTR5A inv ag: -5.0; MsrA conf: 5.7*
